From PubChem BioAssay AID2284369 (EPA ToxCast)
Records with an inconclusive call do not appear. Calls of active or inactive are those of the source. The calls were made as follows: active = hit-call score of the fitted dose curve at least 0.9, where 1 is the maximum; inconclusive = response in the unintended direction; inactive = score below 0.9.

System: frog Estrogen Receptor (ER1), gene 398734
Assay: ATG_frER1_EcoTox2: Attagene TRANS-FACTORIAL EcoTox-2 HepG2 Assay for frog Estrogen Receptor (ER1)
Experimental: ATG_EcoTox2 is a cell-based, multiplexed assay created by modifying the existing Attagene TRANS-FACTORIAL system to include a panel of nuclear receptors from some or all the following species: human (Homo sapiens), african clawed frog (Xenopus laevis), rainbow trout (Oncorhynchus mykiss), japanese medaka (Oryzias latipes), and zebrafish (Danio rerio). The ECOTOX2-FACTORIAL format uses HepG2, a human liver cell line, with measurements taken at 24 hours after chemical dosing in a 24-well plate. ATG_frER1_EcoTox2 is one of 29 assay components calculated in the ATG_EcoTox2 assay. It is designed to make measurements of mRNA induction, a form of inducible reporter, as detected with fluorescence intensity signals by Reverse transcription polymerase chain reaction (RT-PCR) and Capillary electrophoresis technology.The assay endpoint ATG_frER1_EcoTox2 was analyzed in the positive analysis fitting direction relative to DMSO as the negative control and baseline of activity. Using a type of inducible reporter, measures of mRNA for gain-of-signal activity can be used to understand the reporter gene at the transcription factor-level as they relate to the gene ER. Furthermore, this assay endpoint can be referred to as a primary readout, because this assay has produced multiple assay endpoints where this one serves a reporter gene function. To generalize the intended target to other relatable targets, this assay endpoint is annotated to the nuclear receptor intended target family, where the subfamily is steroidal.
Human liver HepG2 cells are transiently transfected with multiple reporter transcription units (MRTUs) in 6-well plates using FuGene 6 reagent (Roche; 3 ml FuGene/1 mg DNA). The MRTU constructs are regulated by a cis-regulating element (promoter). Each RTU expresses a GAL4-UAS that regulates the transcription of a nearby target reporter gene sequence. A major difference between the CIS and TRANS system is that in CIS activities of endogenous TFs are measured, whereas the TRANS assay evaluates changes in activities of exogenous, chimeric NR-Gal4 proteins. […] At the end of 24 hour incubation, total RNA was isolated using TriZol reagent (Invitrogen). The isolated RNA is then reverse-transcribed using oligo(dT) primer and Mo-MLV reverse transcriptase (Invitrogen) with DNAse I (Ambion) treatment for 30 min. The one-tenth of the produced cDNA was amplified by PCR using Taq DNA polymerase (Invitrogen) and two reporter sequence-specific primers. […] The fragments were purified using Qiaquick PCR columns (Qiagen), analyzed on an ABI 3130xL genetic analyzer (Applied Biosystems) with peak positions identified by using a set of X-rhodamine (ROX)-labeled MapMarker1000 molecular weight standards (BioVentures). […]

In the case of O=P(Oc1ccccc1)(Oc1ccccc1)Oc1ccccc1, the outcome is reported as “inactive”.

For O=C(O)C(F)(F)C(F)(F)C(F)(F)C(F)(F)C(F)(F)C(F)(F)C(F)(F)F, the AC50 was 75 µM (active).

With CCCCOCN(C(=O)CCl)c1c(CC)cccc1CC the outcome was “inactive”.

For O=S(=O)(O)C(F)(F)C(F)(F)C(F)(F)C(F)(F)C(F)(F)C(F)(F)F, the outcome was “inactive”.
